# Rab9 promoter act = activates the Rab9 promoter | Huh7 Rab9 promoter-luciferase reporter, luminescence, 24 h | Potency, µM (titrated, usually from 9.22 µM), for inactives: top-dose activation, negative = inhibition, hits mostly activators | actives 2.8% (n = 320,000); also: % of control where 0% means no effect; nearly all actives have a fitted effect of over 60% in size
#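 Stable Rab9-luc Huh7, 1500 cells/well, 2 h settle; cmpd in DMSO, 24 h, 37 °C/5% CO2; luciferase reagent 10 min RT; luminescence.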
# SMN2 splice enh = SMN2 splice variant enhancement | HEK293 SMN2-luciferase splicing reporter, luminescence, 30-36 h | Potency, µM (series often up to 46.1 µM), for inactives: at the top dose activity change, positive = activation, hits mostly activators | actives 2.8% (n = 210,000); also: % of control where 0% means no effect; nearly all actives have a fitted effect of over 55% in size
#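 HEK293 cells carry an SMN2 […]–luciferase reporter in which exon 7 inclusion puts luciferase in frame. Cells were plated 10-12 h before compound addition, then incubated 30-36 h at 37C. ONE-Glo luminescence was read; sodium butyrate at 4.5 mM final served as control.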
# FLuc counter = inhibits or activates purified firefly luciferase, miR-21 counter-screen | P08659 | purified FLuc, Km substrates, luminescence inhibition | Potency, µM (doses to about 57.5 µM), inactives show top-dose activity change, negative = inhibition, most hits filed as inhibitors | actives 6.9% (n = 360,000) | AID 588342;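 also: plate controls were vehicle for no effect and reference inhibitor for full effect; nearly all actives have a fitted effect of over 55% in size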
# Target sequence (P08659 whole entry, looked up): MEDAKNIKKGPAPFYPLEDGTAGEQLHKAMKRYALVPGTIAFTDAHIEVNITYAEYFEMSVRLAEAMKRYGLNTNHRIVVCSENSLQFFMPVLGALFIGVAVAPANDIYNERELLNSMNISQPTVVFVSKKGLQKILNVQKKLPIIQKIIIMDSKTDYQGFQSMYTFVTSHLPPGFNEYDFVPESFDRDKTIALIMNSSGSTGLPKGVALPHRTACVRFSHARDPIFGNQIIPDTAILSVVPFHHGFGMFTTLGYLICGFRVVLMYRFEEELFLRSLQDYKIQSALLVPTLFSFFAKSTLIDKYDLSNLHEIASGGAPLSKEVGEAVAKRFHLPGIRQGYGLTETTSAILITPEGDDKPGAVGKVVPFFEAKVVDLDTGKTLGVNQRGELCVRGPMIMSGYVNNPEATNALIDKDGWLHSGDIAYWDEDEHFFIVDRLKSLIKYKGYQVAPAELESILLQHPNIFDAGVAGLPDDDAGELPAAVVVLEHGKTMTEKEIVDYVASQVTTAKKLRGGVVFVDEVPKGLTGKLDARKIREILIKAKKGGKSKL
#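 Biochemical qHTS of compounds, final roughly 60 µM downward over six points, against 10 nM purified firefly luciferase using Km concentrations of substrates (10 uM D-luciferin, 10 uM ATP) in Tris acetate pH 7.5 buffer; luminescence output.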
# NPC1 promoter act = NPC1 promoter activation | Huh7 NPC1 promoter luciferase reporter, 24 h | Potency, µM (series often up to 9.22 µM), inactives show top-dose activation, actives largely listed as activators | actives 2.4% (n = 320,000) | AID 485313; also: % of control where 0% means no effect; nearly all actives have a fitted effect of over 60% in size
#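 Compounds in DMSO were transferred onto Huh7 NPC1-luciferase reporter cells pre-incubated 2 h; after 24 h at 37 °C, Amplite reagent was dispensed and luminescence recorded 10 min later.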
# ELG1 genotox = induces genotoxicity in HEK293T cells with luciferase-tagged ELG1. AID 504466. HEK293T ELG1-luciferase reporter, luminescence, 16 h. Potency, µM (titrated, usually from 46 µM), for inactives: at the top dose activity change, positive = activation, most hits filed as activators. actives 1.3% (n = 330,000); also: % of control where 0% means no effect; nearly all actives have a fitted effect of over 60% in size
#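 DMSO vehicle served as control against compound-treated ELG1-luciferase HEK293T cells; exposure lasted 16 hr at 37 °C and 5% CO2, followed by ONE-Glo luminescence detection after 30 min.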
# ELG1 repair inh = blocks ELG1-dependent DNA repair in HEK293T cells | HEK293T ELG1-luciferase reporter, luminescence, 16 h; DNA damage induced by 5-fluorouridine | Potency, µM (top dose mostly 46.1 µM), inactives show top-dose activity change, negative = inhibition, hits mostly inhibitors | actives 2.3% (n = 330,000) | AID 504467; also: % is scaled to controls: 0 for no effect and ±100 for the full control effect; nearly all actives have a fitted effect of over 55% in size
#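 DMSO vehicle served as the neutral condition. Each well held 2,000 cells given 5-fluorouridine plus compound; after 16 hr at 37 °C/5% CO2, ONE-Glo was added and luciferase measured 30 min later.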
# ELG1 FLuc counter = luciferase inhibition in cell-free luciferin readout for ELG1 hits; shares compounds with ELG1 repair inh; cell-free firefly luciferase luminescence counter-screen, ViewLux; Potency, µM (highest dose often 46.1 µM), without a hit: at the highest dose activity change, negative = inhibition, most hits filed as inhibitors; actives 3% (n = 350); also: % is scaled to controls: 0 for no effect and ±100 for the full control effect
# ELG1 Luc conf = human ELG1 repair inhibition, luciferase-tagged ELG1 confirmation | shares compounds with ELG1 repair inh | HEK293T ELG1-luciferase levels, luminescence; cells co-treated with 5-fluorouridine | Potency, µM (doses to about 46.1 µM), for the others: top-dose activity change, negative = inhibition, hits mostly inhibitors | actives 68% (n = 670); also: % is scaled to controls: 0 for no effect and ±100 for the full control effect; nearly all actives have a fitted effect of over 55% in size
# ELG1 MMS Luc = MMS-stimulated human ELG1 repair inhibition, confirmed | AID 624249 | HEK293T luciferase-tagged ELG1 level, MMS stimulated | Potency, µM (doses to about 46.1 µM), inactives show top-dose activity change, negative = inhibition, usual class: inhibitors | actives 53% (n = 670) | shares compounds with ELG1 repair inh; also: % is scaled to controls: 0 for no effect and ±100 for the full control effect; nearly all actives have a fitted effect of over 60% in size
# ELG1 5-FU = confirmation of ELG1 repair inhibitors: viability with 5FU | shares compounds with ELG1 repair inh | cell viability with 5-FU, ELG1-dependent repair | Potency, µM (doses to about 46.1 µM), for the others: top-dose activity change, negative = viability loss, usual class: cytotoxic | 670 tested, under 10 active | AID 624250;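 also: ELG1-luc HEK293T cells cotreated with 5-fluorouridine at 10 µM final; viability measured 16 h after compound addition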
# ELG1 MMS viab = confirmation of ELG1 repair inhibitors: viability with MMS | shares compounds with ELG1 repair inh | Cell viability with MMS, ELG1-dependent DNA repair | Potency, µM (doses to about 46.1 µM), inactives show top-dose activity change, negative = viability loss, most hits filed as cytotoxic | actives 33% (n = 670) | AID 624251;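 also: ELG1-luc HEK293T cells co-treated with 10 µM MMS; viability read 16 h after compound addition; % is scaled to controls: 0 for no effect and ±100 for the full control effect; nearly all actives have a fitted effect of over 60% in size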
# Cell viab unstim = counter-screen for ELG1 repair inhibitors: unstimulated cell viability; shares compounds with ELG1 repair inh; cell viability counter-screen, unstimulated, luminescence; Potency, µM (top dose mostly 45.9 µM), inactives show at the highest dose activity change, negative = loss of viability, most hits filed as cytotoxic; actives 8% (n = 900);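 also: compound exposure lasted 16 hours before reading; % is scaled to controls: 0 for no effect and ±100 for the full control effect; nearly all actives have a fitted effect of over 55% in size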
# FLuc biochem = firefly luciferase inhibition counter-screen; shares compounds with ELG1 repair inh; Potency, µM (series often up to 57.5 µM), without a hit: at the highest dose activity, negative = inhibition, most hits filed as inhibitors; purified firefly luciferase, luminescence counter-screen; AID 624253; actives 10% (n = 350); also: % is scaled to controls: 0 for no effect and ±100 for the full control effect
# * hit, by the source's call; ? = inconclusive; / = no result shown; [ ] = another dose, or the depositor's remark. Compounds with a hit are over-represented: about 9.3% of the library has one in this group of screens. Calls follow the shape of the dose curve; as a rule, active = well fitted curve in the direction sought with a large enough effect; inconclusive = small, poorly fitted or top-dose-only effect, or another doubt; inactive = no such curve, though single readings can be large; an effect the other way counts as inactive or inconclusive. Potency is read from the fitted curve at half-maximal effect.
SMILES,Rab9 promoter act,SMN2 splice enh,FLuc counter,NPC1 promoter act,ELG1 genotox,ELG1 repair inh,ELG1 FLuc counter,ELG1 Luc conf,ELG1 MMS Luc,ELG1 5-FU,ELG1 MMS viab,Cell viab unstim,FLuc biochem
O=C(CCNC(=O)c1ccccc1Cl)NCc1cccnc1,-5%,/,0%,8%,-2%,25%,/,/,/,/,/,/,/
CCNS(=O)(=O)c1ccc(NC(=O)Nc2ccc3c(c2)OCO3)cc1,9%,/,?,13%,9%,18%,/,/,/,/,/,/,/
CN(C)c1ccc(/C=C2\CCc3ccccc32)cc1,/,/,/,/,/,/,/,/,/,/,/,-6%,/
Cn1c(=O)c2c(nc(CN3CCc4ccccc4C3)n2Cc2ccccc2F)n(C)c1=O,-8%,-45%,2%,0%,-11%,?,/,8.9µM*,-28%,?,9%,-15%,/
Cc1c(CC(=O)N2CCN(C(=O)C3COc4ccccc4O3)CC2)c(=O)oc2c(C)c(O)ccc12 (stereo unspecified),0%,/,-1%,0%,-8%,0.58µM*,-14%,4µM*,?,?,-2%,?,-4%
Cc1ccc(Oc2ccc(Cl)cc2NC(=O)c2ccc(F)cc2F)cc1,-3%,-11%,2%,-1%,0%,1%,/,/,/,/,/,/,/
O=C(Cn1cc(S(=O)(=O)Cc2ccccc2Cl)c2ccccc21)Nc1cccc(C(F)(F)F)c1,/,/,-5%,/,/,/,/,/,/,/,/,/,/
O=C(CSc1ncnc2sccc12)N1CCCCC1,/,/,/,/,?,?,/,/,/,/,/,-5%,/
CC1=NN(c2ccccc2)C(=O)/C1=C/c1cc2cc(C)ccc2nc1N1CCCCC1,?,?,?,?,10%,?,/,/,/,/,/,/,/
CCOC(=O)c1cnc(-n2nc(C)cc2C)nc1Nc1ccc(O)cc1,-35%,/,1%,-26%,-9%,4.1µM*,/,3.5µM*,2.5µM*,-3%,2.8µM*,?,/
CCOC(=O)[C@H]1[C@H]2COc3ccc(OC)cc3[C@@H]2N2C(=O)CN(CCc3c[nH]c4ccccc34)C(=O)[C@@]12C,1%,/,2%,2%,-4%,-63%,/,/,/,/,/,/,/
O=[N+]([O-])c1ccc2ncnc(N3CCN(Cc4ccc5c(c4)OCO5)CC3)c2c1,-1%,/,0%,13%,-17%,2.1µM*,/,5µM*,13µM*,-11%,25µM*,?,/
COc1ccccc1CN(C)C(=O)COC(=O)c1c(C)noc1C,/,/,/,/,-4%,-1%,/,/,/,/,/,/,/
Cc1nn(-c2ccccc2)c2c1C(O)n1c(nc3ccccc31)S2 (stereo unspecified),14%,25%,-15%,4%,-35%,2.6µM*,/,16µM*,11µM*,?,25µM*,?,/
COC(=O)[C@@]1(Cc2ccc(F)cc2)[C@H]2c3cc(C(=O)N(C)C)n(Cc4ccccc4)c3C[C@H]2CN1C(=O)c1ccccc1,-5%,-35%,4%,-5%,2%,-19%,/,/,/,/,/,/,/
Cc1ccccc1CC(=O)Nc1cccc(S(=O)(=O)N2CCCC2)c1,1%,/,4%,-3%,2%,-19%,/,/,/,/,/,/,/
Cn1c(=O)c2c(nc(NC(Cc3ccccc3)C(=O)O)n2Cc2ccccc2)n(C)c1=O (stereo unspecified),0%,-5%,-1%,-5%,0%,-22%,0%,?,-12%,8%,-4%,-4%,-3%
N#Cc1ccccc1COC(=O)c1cccc(S(=O)(=O)N2CCCC2)c1,/,/,/,/,1%,-26%,/,/,/,/,/,/,/
CC1(C)Cc2c(C#N)c(SCCOc3ccccc3)nc(N3CCOCC3)c2CO1,11%,-55%,5%,-9%,-15%,2.5µM*,/,3.5µM*,?,?,-9%,?,/
c1ccc(Oc2ncnc3sccc23)cc1,-3%,1%,-3%,-6%,10%,-12%,/,/,/,/,/,/,/
CCOc1cc(C(=O)Nc2cccc(OCC(=O)N3CCOCC3)c2)cc(OCC)c1OCC,-10%,/,-2%,0%,-13%,2.1µM*,/,8.9µM*,?,6%,0%,-18%,/
Cc1ccc(C)c(S(=O)(=O)N2CCCOC2CNC(=O)C(=O)NCCc2ccco2)c1 (stereo unspecified),0%,/,-1%,-1%,1%,-30%,/,/,/,/,/,/,/
COc1cccc(-c2cncnc2NCCc2cnc[nH]2)c1,/,-7%,/,/,/,/,/,1.4µM*,?,0%,2%,?,/
COc1ccc(CC(=O)Nc2cc(S(=O)(=O)N3CCCCC3)ccc2C)cc1OC,-24%,/,3%,-30%,-6%,2.1µM*,/,?,1.4µM*,3%,2.5µM*,?,/
O=C(NC1CCCC1)c1cc(COc2ccc3ncccc3c2)on1,-41%,/,?,-28%,-2%,2.3µM*,-3%,?,2.5µM*,-3%,3.2µM*,?,?
